PINK1 expr mod = PINK1 expression modulation; PINK1 immunofluorescence, high-content cytometry, 24 h; Potency, µM (titrated, usually from 76.6 µM), inactives show at the top dose activation (PINK1 increase), hits mostly activators; 410,000 compounds, 0.2% hits; active = well fitted activation curve with a large enough effect; inconclusive = small, poorly fitted or top-dose-only effect; cell line not stated here; also: potency is read from the fitted curve at half-maximal effect; % of control where 0% means no effect; nearly all actives have a fitted effect of over 65% in size
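Readout is PINK1 immunofluorescence, quantified alongside mitochondrial, cell and nuclear markers by laser-scanning microplate cytometry. Cells from a stable line were exposed to compound titrations (5 concentrations) for 24 hours, with CCCP controls.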
IL-1B inflam inh = blocks inflammasome-driven IL-1 beta release. THP-1 LPS/ATP IL-1B secretion, AlphaLISA, 16 h; stronger effect = lower value. activity change, % at 57.5 µM. 360,000 compounds, 4.7% hits; in the data active = activity change below about -50%; inconclusive = mostly about -30% to -49%; also: % is scaled to controls: 0 for no effect and ±100 for the full control effect
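THP-1 cells pretreated 1 hr with compounds (up to 57.5 uM final), then stimulated with LPS (250 ng/mL final) plus ATP (1.25 mM final); secreted IL-1B measured by AlphaLISA after 16 hr, decreased signal indicating inhibition.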
MCF10A rereplic = inducers of DNA re-replication in MCF 10A breast cells. MCF 10A DNA re-replication, Hoechst nuclear intensity, 48 h. 350,000 compounds, 2.9% hits. AID 624296. Potency, µM (highest dose often 46.1 µM), without a hit: top-dose activity, positive = re-replication, most hits filed as activators; also: potency is read from the fitted curve at half-maximal effect; % of control where 0% means no effect; nearly all actives have a fitted effect of over 50% in size
SW480 rereplic = DNA re-replication induction in SW480 cells | SW480 DNA re-replication, Hoechst DNA content imaging, 48 h | Potency, µM (titrated, usually from 46.1 µM), for the others: at the highest dose re-replication activation, hits mostly activators | 340,000 compounds, 1.8% hits; also: potency is read from the fitted curve at half-maximal effect; % of control where 0% means no effect; nearly all actives have a fitted effect of over 55% in size
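250 cells/well; 23 nL cpd via pin tool; 48 hr, 37 C, 5% CO2; Hoechst 40 min; imager read of total nuclear intensity, ex 405/em 500-530 nm.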
ATXN2 expr inh = ATXN2 expression inhibition; HEK-293 ATXN2-luciferase reporter, luminescence, 24 h; Potency, µM (highest dose often 57 µM), for the others: at the top dose activity change, negative = inhibition, usual class: inhibitors; 360,000 compounds, 0.72% hits; AID 1745845; also: potency is read from the fitted curve at half-maximal effect; % is scaled to controls: 0 for no effect and ±100 for the full control effect; nearly all actives have a fitted effect of over 55% in size
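ATXN2-luciferase reporter cells (luciferase flanked by upstream and downstream ATXN2 gene portions) were treated 24 h at 37 °C with compounds at up to 57 uM. SteadyGlo luminescence gave expression; GF-AFC fluorescence gave viability.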
ATXN viability = reduces viability in counter-screen for ATXN expression inhibitors. S2 cells (HEK-293 line with an ATXN2-luciferase reporter) viability, CellTiter-Fluor protease fluorescence, 24 h. Potency, µM (series often up to 56.7 µM), actives largely listed as cytotoxic. 400,000 compounds, 0.49% hits; also: potency is read from the fitted curve at half-maximal effect; nearly all actives have a fitted effect of over 40% in size
* hit, by the source's call; [ ] = remark or other dose. An excerpt weighted towards active compounds, which were near 7.1% of everything screened. Unless noted, calls follow the shape of the dose curve; as a rule, active = well fitted curve in the direction sought with a large enough effect; inconclusive = small, poorly fitted or top-dose-only effect, or another doubt; inactive = no such curve, though single readings can be large; an effect the other way counts as inactive or inconclusive.

What do the screens show for `CCC1CN(C(=O)N2CCC(C(=O)NCCc3ccccc3Cl)CC2)c2cc(C)ccc2O1` (configuration not stated)?
PINK1 expr mod: -1%

How did COc1ccccc1-c1sc2ccccc2c1C#Cc1ccc(N(C)C)cc1 do in these assays?
PINK1 expr mod: 1%; IL-1B inflam inh: 3; MCF10A rereplic: inconclusive; SW480 rereplic: 8.2µM*; ATXN2 expr inh: -4%

Results for CCCC(C(=O)Nc1ccc(S(=O)(=O)N2CCOCC2)cc1)c1ccccc1 (configuration not stated) ?
PINK1 expr mod: 8%; IL-1B inflam inh: inconclusive; MCF10A rereplic: inconclusive; SW480 rereplic: 0.23µM*; ATXN2 expr inh: inconclusive; ATXN viability: inconclusive

Results for CN(C)CCCNc1oc(/C=C/c2ccccc2)nc1C#N ?
PINK1 expr mod: 0%; IL-1B inflam inh: -22; MCF10A rereplic: -1%; SW480 rereplic: -13%; ATXN2 expr inh: 15%; ATXN viability: inactive

What do the screens show for `O=C(NCCN1CCOCC1)c1ccc(/C=C2\Sc3ccccc3N(Cc3ccccc3F)C2=O)cc1`?
PINK1 expr mod: 1%; IL-1B inflam inh: -5; MCF10A rereplic: inconclusive; SW480 rereplic: 18µM*; ATXN viability: inactive

Results for O=C(Nc1cccc(S(=O)(=O)N2CCCC2)c1)c1ccc2c(=O)n3c(nc2c1)CCCCC3 ?
PINK1 expr mod: 6%; IL-1B inflam inh: -62*; MCF10A rereplic: 17%; SW480 rereplic: 0%; ATXN2 expr inh: inconclusive; ATXN viability: inactive

What do the screens show for `COCCCn1c(=O)c2sccc2n2c(CCCC(=O)Nc3cccc(C(F)(F)F)c3)nnc12`?
PINK1 expr mod: 0%

How did COc1ccc(C(=O)CN2C(=O)c3ccccc3S2(=O)=O)cc1 do in these assays?
PINK1 expr mod: 3%; IL-1B inflam inh: -7; MCF10A rereplic: 1%; SW480 rereplic: -10%; ATXN2 expr inh: 0.5µM*; ATXN viability: inactive

What do the screens show for `c1ccc(-c2cc(-c3nnc4n3N=C(c3ccc5ccccc5c3)CS4)[nH]n2)cc1`?
PINK1 expr mod: 2%[38.3 µM]; IL-1B inflam inh: -64*; MCF10A rereplic: 4.1µM*; SW480 rereplic: inconclusive; ATXN2 expr inh: inconclusive; ATXN viability: inconclusive

What do the screens show for `CC1Cc2cc(S(=O)(=O)CCC(=O)NCc3ccccc3Cl)ccc2N1C(=O)C1CC1` (configuration not stated)?
PINK1 expr mod: 11%

What do the screens show for `COc1ccc(C)cc1NC(=O)NC(C)c1c(-n2cccc2)sc(C)c1C` (configuration not stated)?
PINK1 expr mod: 2%

Results for CN1CCN(c2nnc(-c3ccc(F)cc3)c3ccccc23)CC1 ?
PINK1 expr mod: 0%; IL-1B inflam inh: -30; MCF10A rereplic: 6%; SW480 rereplic: -8%; ATXN2 expr inh: -24%; ATXN viability: inconclusive

Results for Cc1ccc2nc(NCCC(=O)O)nc(-c3ccccc3)c2c1 ?
PINK1 expr mod: -1%; IL-1B inflam inh: 1; MCF10A rereplic: 1%; SW480 rereplic: 0%; ATXN2 expr inh: 14%

How did CCOc1ccccc1NC(=O)c1nc(SC(C)C)ncc1Cl do in these assays?
PINK1 expr mod: 2%; ATXN2 expr inh: -2%; ATXN viability: inactive

Results for Cc1nn(-c2ccccc2)c2ncc(C(=O)c3cc(Cl)ccc3O)cc12 ?
PINK1 expr mod: 28µM*; IL-1B inflam inh: inconclusive; MCF10A rereplic: inconclusive; SW480 rereplic: -2%; ATXN2 expr inh: -16%; ATXN viability: inactive

How did Cc1ccc(COC[C@H](CC(C)C)N2CCN(C(=O)c3cccc(C(F)(F)F)c3)CCC2=O)cc1 do in these assays?
PINK1 expr mod: 25%; IL-1B inflam inh: -5; ATXN2 expr inh: inconclusive; ATXN viability: inconclusive

Results for O=S(=O)(c1ccc(Br)s1)N1CCN(c2cccc(C(F)(F)F)c2)CC1 ?
PINK1 expr mod: 1%; ATXN2 expr inh: -10%; ATXN viability: inactive

What do the screens show for `CCOC(=O)c1ccc2c(c1)n(CC)c(/C=C/N(C)c1ccccc1)[n+]2CC`?
PINK1 expr mod: 20%; IL-1B inflam inh: -89*; MCF10A rereplic: 11%; SW480 rereplic: -6%; ATXN2 expr inh: -33%; ATXN viability: inactive

How did O=C(CNC(=O)c1ccc(S(=O)(=O)N2CCCC2)cc1)N/N=C/c1ccccc1Cl do in these assays?
PINK1 expr mod: 3%; IL-1B inflam inh: -19; MCF10A rereplic: 4%; SW480 rereplic: 15%; ATXN2 expr inh: -8%; ATXN viability: inactive

Results for CN1CC=C2C(C#N)=C(N)C(C#N)(C#N)C(c3ccsc3)C2C1 (configuration not stated) ?
PINK1 expr mod: 10µM*; IL-1B inflam inh: 5; MCF10A rereplic: -7%; SW480 rereplic: -14%; ATXN2 expr inh: -7%; ATXN viability: inactive

What do the screens show for `CC(=O)C[n+]1cccc2cc(Cl)ccc21`?
PINK1 expr mod: 0%

Results for COC(=O)c1cc2oc3ccccc3c2n1Cc1nc(-c2cccc(Cl)c2)oc1C ?
PINK1 expr mod: 1%; ATXN2 expr inh: 5%; ATXN viability: inactive

What do the screens show for `Cc1ccc(-n2c(SCC(=O)Nc3cccc(S(N)(=O)=O)c3)nc3ccccc32)cc1`?
PINK1 expr mod: 1%; IL-1B inflam inh: 27; MCF10A rereplic: 16µM*; SW480 rereplic: 17%; ATXN2 expr inh: -35%; ATXN viability: inactive

Results for COc1ccc(CNC(=O)NC2CCCCC2)cc1 ?
PINK1 expr mod: 7%[38.3 µM]; IL-1B inflam inh: 5; MCF10A rereplic: 3.7µM*; SW480 rereplic: 18µM*; ATXN2 expr inh: 64%; ATXN viability: inactive

What do the screens show for `Cc1cccc(N2CCN(C(=O)c3ccc4nc(-c5ccco5)c(-c5ccco5)nc4c3)CC2C)c1` (configuration not stated)?
PINK1 expr mod: 1%; IL-1B inflam inh: inconclusive; MCF10A rereplic: 12µM*; SW480 rereplic: inconclusive; ATXN2 expr inh: inconclusive; ATXN viability: inconclusive

What do the screens show for `COc1ccc(N(CC(=O)Nc2cccc(C)c2)S(=O)(=O)c2c(C)n[nH]c2C)cc1`?
PINK1 expr mod: -6%[38.3 µM]; IL-1B inflam inh: -9; MCF10A rereplic: 4%; SW480 rereplic: -8%; ATXN2 expr inh: 2%; ATXN viability: inactive

High-throughput results (PubChem)
